About 83,000 compounds went through this panel and 20% of them were active in at least one assay; those are over-represented in the sample as a whole.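 A percent growth of 40 corresponds to 60% growth inhibition; 0 means no net growth; -100 means all cells died. Active threshold: below 10.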 Active and inactive are the calls of the source.
Tests used:
Test in all cases: NCI-60 one-dose screen, 48 h (100 = growth as untreated, 0 = no growth, -100 = all killed)
Details in all cases: 10 µM unless noted
[1] = test system: SK-MEL-2 melanoma
[2] = test system: EKVX NSCLC
[3] = test system: SN12C renal
[4] = test system: UO-31 renal
[5] = test system: TK-10 renal
[6] = test system: ACHN renal
[7] = test system: CAKI-1 renal
[8] = test system: A498 renal
[9] = test system: CCRF-CEM leukemia
[10] = test system: SR leukemia
[11] = test system: RPMI-8226 leukemia
[12] = test system: OVCAR-8 ovarian
[13] = test system: OVCAR-5 ovarian
[14] = test system: OVCAR-4 ovarian
[15] = test system: SK-OV-3 ovarian
[16] = test system: IGROV1 ovarian
[17] = test system: OVCAR-3 ovarian
[18] = test system: HS 578T breast
[19] = test system: NCI/ADR-RES ovarian
[20] = test system: MOLT-4 leukemia

Measured: growth

O=C(O)/C=C/c1cn(-c2ccccc2)nc1-c1ccc(F)cc1
inactive: [1] 106% | [2] 97.2% | [3] 91.1% | [4] 60.7% | [5] 103% | [6] 92% | [7] 88.9% | [8] 76.1% | [9] 86.4% | [10] 104% | [11] 97.4% | [12] 87.4% | [13] 88.8% | [14] 99.1% | [15] 87.8% | [16] 91.6% | [17] 96% | [18] 83.4% | [19] 90.4%

Cc1nc2ccccc2c(/C=C/c2ccc(Cl)cc2)c1C(=O)/C=C/c1ccccc1
inactive: [2] 31.5% | [3] 20.6% | [5] 17.7% | [8] 44% | [10] 11.5% | [14] 33.1% | [15] 57.4% | [18] 25%
active: [1] -14.1% | [4] -38% | [6] 5.92% | [7] 4.04% | [9] 6.45% | [11] -11.8% | [12] -2.61% | [13] -21.8% | [16] 0.031% | [17] -35.1% | [19] 0.775%

O=S(=O)(c1ccc(NCSc2nc3ccccc3s2)cc1)c1ccc(NCSc2nc3ccccc3s2)cc1
inactive: [1] 78.8% | [2] 101% | [3] 95.5% | [4] 60.2% | [5] 92.6% | [6] 102% | [7] 95.4% | [8] 112% | [9] 71.8% | [10] 83.4% | [11] 92.1% | [12] 96.8% | [13] 107% | [14] 117% | [15] 71.3% | [16] 97% | [17] 97.7% | [18] 90.6% | [19] 102%

N/C(=N\c1nc2ccccc2s1)NC(=O)Nc1ccccc1
inactive: [1] 30.2% | [2] 54% | [3] 29% | [4] 46.3% | [5] 75.3% | [6] 55.7% | [7] 44.3% | [9] 12.5% | [20] 27.8% | [10] 15.7% | [12] 41% | [13] 51.7% | [14] 73.8% | [15] 51% | [16] 58.8% | [17] 28.4% | [18] 27.8% | [19] 17.6%
active: [11] 7.59%

C#Cc1c(I)n(C2OC(CO[Si](C)(C)C(C)(C)C)C3OC(C)(C)OC32)c(=O)[nH]c1=O (stereo not given)
inactive: [1] 59.9% | [2] 96.7% | [3] 89.7% | [6] 49.7% | [7] 74.2% | [12] 97.8% | [13] 91.9% | [14] 88.9% | [15] 107% | [16] 36.6% | [19] 89.6%
active: [4] -77.3% | [5] -62.3% | [9] -29.7% | [20] -25.5% | [10] -41.8% | [11] -66.8% | [17] -40.2% | [18] 5.41%

CC(C)CCc1nc2ccc(NCc3ccc(OCCN4CCC(C)CC4)cc3)cc2[nH]1
inactive: [1] 110% | [2] 78.5% | [3] 69.9% | [4] 57.4% | [5] 111% | [6] 97.3% | [7] 64.8% | [8] 79.3% | [9] 67.3% | [10] 14.2% | [11] 68.6% | [12] 96.6% | [13] 95% | [14] 80.6% | [15] 102% | [16] 79.3% | [17] 71.9% | [19] 97%

CCN1C(=O)N(CC)C2C1NC(=S)N2/N=C/C=C/c1cccs1 (stereo not given)
inactive: [1] 64.1% | [2] 55.1% | [3] 30.2% | [4] 44.9% | [5] 70.3% | [6] 42.4% | [7] 36.5% | [9] 12.1% | [20] 20.4% | [10] 17.8% | [11] 25.4% | [12] 17.2% | [13] 33% | [14] 57.3% | [15] 43.7% | [16] 24.5% | [18] 16.5%
active: [17] 2.01% | [19] 4.47%

CCOC(=O)CCC(=O)P(=O)(O)O
inactive: [1] 104% | [2] 106% | [3] 108% | [4] 105% | [5] 99.3% | [6] 91.6% | [7] 137% | [9] 75.1% | [20] 62.6% | [11] 42.1% | [12] 97.1% | [13] 116% | [14] 115% | [15] 80.5% | [16] 110% | [17] 115% | [18] 114% | [19] 102%
active: [10] 4.41%

Nc1c(C(=O)c2ccc(Cl)cc2)sc(Nc2ccccc2)c1-c1nc2ccccc2s1
inactive: [1] 38.5% | [2] 59.9% | [3] 82.6% | [4] 19.3% | [6] 26.2% | [7] 25.2% | [9] 60.3% | [20] 76.5% | [10] 33.2% | [11] 28.3% | [12] 23% | [13] 46.4% | [16] 29.1% | [18] 32.4% | [19] 18.8%
active: [5] -13.3% | [14] -9.61% | [15] -0.592% | [17] 4.1%

C=CCNc1ccc2c3c(cccc13)C(=O)N(CC=C)C2=O
inactive: [1] 116% | [2] 99.2% | [3] 97.6% | [4] 71.5% | [5] 97.3% | [6] 84.3% | [7] 72.9% | [8] 89.7% | [9] 83% | [10] 74.8% | [11] 95.2% | [12] 96.3% | [13] 92% | [14] 110% | [15] 103% | [16] 88.7% | [17] 107% | [19] 92.8%

COc1cccc(C2C3=C(COC3=O)N(CCO)c3cc4c(cc32)OCCO4)c1 (stereo not given)
inactive: [1] 78.1% | [2] 39.7% | [3] 31% | [4] 75% | [5] 66.9% | [6] 24.8% | [7] 41.6% | [9] 11.5% | [11] 25.4% | [12] 27.7% | [13] 29.8% | [14] 24.2% | [15] 22.6% | [16] 13.8%
active: [8] -21.8% | [10] 9.73% | [17] -59.7% | [18] -5.22% | [19] -35.1%

Cc1nc2ccccc2c(/C=C/c2ccc(Br)cc2)c1C(=O)/C=C/c1ccccc1
active: [1] -4.28% | [4] -74.2% | [6] 6.36% | [7] 4.36% | [9] 6.02% | [20] 7.65% | [11] -8.25% | [12] 2.21% | [13] -18% | [16] -7.6% | [17] -72.1% | [19] -2.99%
inactive: [2] 26.1% | [3] 10.8% | [5] 21.2% | [10] 13.6% | [14] 12.5% | [15] 49.4% | [18] 25.9%

CC(Cc1cccc2ccccc12)C(N)=O (stereo not given)
inactive: [1] 105% | [2] 104% | [3] 97.2% | [4] 87.3% | [5] 98.7% | [6] 103% | [7] 93.8% | [8] 100% | [9] 97.1% | [10] 101% | [11] 102% | [12] 108% | [13] 94.9% | [14] 107% | [15] 102% | [16] 96.8% | [17] 113% | [18] 99.2% | [19] 110%

Cc1c2cnccc2c(C)c2c1c1cc(C(=O)O)ccc1n2C
active: [1] -65.5% | [3] 0.942% | [4] -36.5% | [5] -7.59% | [6] -15% | [7] -6.62% | [8] -57.4% | [9] 5.53% | [11] -1.59% | [13] 9.91% | [14] -4.45% | [15] -4.58% | [16] 0.419% | [17] 0.0817% | [18] 8.93% | [19] 3.03%
inactive: [2] 16% | [10] 18.6%

O=C1/C(=C/c2cccc([N+](=O)[O-])c2)COc2ccc(O)c(O)c21
inactive: [2] 34.7% | [14] 15.3% | [15] 68.9%
active: [1] -25.4% | [3] -71.3% | [4] -98.8% | [5] -48.5% | [6] -98.4% | [7] -67.5% | [9] 0.148% | [20] -1.81% | [10] 8.03% | [11] -24.7% | [12] 5.45% | [13] -48.8% | [16] -21.6% | [17] -83.6% | [18] 6.86% | [19] 9.52%

COc1cc2c(c(OC)c1OC)CCC(c1cccc(NC(=O)c3cccc(Cl)c3)c1)O2 (stereo not given)
inactive: [1] 95.7% | [2] 85.9% | [3] 92% | [4] 64.2% | [5] 90.2% | [6] 90.7% | [7] 97.9% | [8] 63.9% | [9] 78.2% | [10] 60.3% | [11] 64.9% | [13] 92.8% | [14] 81.1% | [15] 72.9% | [16] 86.8% | [17] 92% | [18] 76.3% | [19] 90.5%
